Screens: PubChem BioAssay, National Center for Advancing Translational Sciences (NCATS)
Shown are actives, neighbours in structure and some others; about 12% of the full set was active somewhere.
PI5P4K alpha inh – PI5P4K alpha (human) kinase inhibition | max response, % | 1.2% of 330,000 active | PI5P4Kalpha enzyme, ADP-Glo luminescence, 60 min; active compounds read low | P48426; active means max response of -50% or lower; inconclusive means between -30% and -50%; inactive means -30% or higher; further: value at the top dose of about 77 µM
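Reactions run in 0.038 M HEPES pH 7.4, 0.28 mM EGTA, 0.1% CHAPS and 5% DMSO, with PI5P4Kalpha, substrate, compound and 5 microM ATP final, one hour at room temperature. Readout is ADP-Glo luminescence.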
PLK1 PBD inh – inhibitors of human PLK1 polo-box domain binding; P53350; Plk1 PBD binding of FITC phosphopeptide, fluorescence polarization; Potency, µM, usual class: inhibitors; 2.8% of 360,000 active; AID 720504; further: series mostly up to about 57 µM; nearly all actives have a fitted effect of over 65% in size
BAZ2B inh – blocks human BAZ2B; Q9UIF8; AlphaScreen BAZ2B-H3K14Ac peptide displacement; Potency, µM (series often up to 114 µM), actives largely listed as inhibitors; 4.4% of 360,000 active; AID 504333; further: nearly all actives have a fitted effect of over 60% in size
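AlphaScreen luminescence quantifies BAZ2B engagement of H3K14Ac peptide; the protein and biotinylated peptide are both at 50 nM final, buffer PBS pH 7.4 with 0.01% Tween-20, all steps at room temperature.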
G9a inh – G9a (human) methyltransferase inhibition. Q96KQ7. G9a H3K9 monomethylation, AlphaScreen, 2 h. Potency, µM (titrated, usually from 102 µM), usual class: inhibitors. 8.8% of 350,000 active; further: nearly all actives have a fitted effect of over 75% in size
Target sequence (Q96KQ7 913-1193 limits assumed): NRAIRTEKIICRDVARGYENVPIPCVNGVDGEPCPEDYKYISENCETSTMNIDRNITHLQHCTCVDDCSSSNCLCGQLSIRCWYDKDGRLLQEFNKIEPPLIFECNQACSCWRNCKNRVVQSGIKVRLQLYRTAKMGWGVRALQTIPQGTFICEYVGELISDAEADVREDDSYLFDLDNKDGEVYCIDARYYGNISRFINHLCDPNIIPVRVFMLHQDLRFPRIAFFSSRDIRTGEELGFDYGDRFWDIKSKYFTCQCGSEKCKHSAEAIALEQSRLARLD
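Enzyme 20 nM + cpd, 15 min RT; add b-H3K9 pep 500 nM / SAM 20 uM; 2 h RT; anti-H3K9me1 Ab 0.5 ug/mL + SA donor / anti-rabbit acceptor beads 20 ug/mL each, 10 min; AlphaScreen read.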
JMJD2A Tudor inh – JMJD2A Tudor domain (human) inhibition | AID 504339 | 4.4% of 390,000 active | O75164 | AlphaScreen JMJD2A-Tudor / H3K4me3 peptide binding | Potency, µM (series often up to 114 µM), hits mostly inhibitors; further: nearly all actives have a fitted effect of over 50% in size
HP1b chromo inh – HP1-beta chromodomain-methylated histone interaction inhibition | AlphaScreen HP1-beta / biotin-H3K9me3 peptide binding | Potency, µM (top dose mostly 114 µM), most hits filed as inhibitors | 0.56% of 390,000 active; further: nearly all actives have a fitted effect of over 70% in size
Target sequence (P83916 whole entry, looked up): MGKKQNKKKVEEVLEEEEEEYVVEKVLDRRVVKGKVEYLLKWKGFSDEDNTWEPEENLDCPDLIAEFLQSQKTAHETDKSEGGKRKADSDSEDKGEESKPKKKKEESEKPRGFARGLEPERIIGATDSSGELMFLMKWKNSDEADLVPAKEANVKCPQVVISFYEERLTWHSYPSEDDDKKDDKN
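Compound inhibition of the preformed complex between 50 nM HP1-beta and 50 nM biotinylated H3K9me3 peptide was read by AlphaScreen. Buffer was PBS pH 7.4 with 0.01% Tween-20. Incubations ran 30 min at room temperature, with 10 ug/mL donor/acceptor beads.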
Numbers stand for hits; – = inactive; ? = inconclusive; · = no result given; ! = not confirmed by another sample; [ ] = dose if it differs, or a comment. Unless noted, the call rests on the fitted dose curve; in most records, active means well fitted curve in the direction sought with a large enough effect; inconclusive means small, poorly fitted or top-dose-only effect, or another doubt; inactive means no such curve, though single readings can be large; an effect the other way counts as inactive or inconclusive.

SMILES | PI5P4K alpha inh | PLK1 PBD inh | BAZ2B inh | G9a inh | JMJD2A Tudor inh | HP1b chromo inh
N#CCCSc1ccccc1NC(=O)c1cc(=O)c2ccccc2o1 | – | – | – | 20µM | – | –
Cc1ccc(C(CC(=O)NCC2(c3ccccc3)CCCC2)c2ccccc2)c(O)c1 (stereo unspecified) | · | · | – | – | – | –
O=C(CNC(=O)c1nc[nH]c1C(=O)N1CCN(c2ccccc2)CC1)OCc1ccccc1 | – | – | – | ? | – | –
Cc1ccccc1OCC(O)COc1ccccc1C | – | – | · | · | – | –
COc1ccccc1/C=C/CN1CCN(Cc2ccc(C)o2)C(CCO)C1 (stereo unspecified) | – | – | – | · | – | –
CCCN1CNc2c(c(=O)[nH]c(=S)n2CCc2c(C)cccc2C)C1 | · | · | · | · | – | –
CCN(c1ccccc1)S(=O)(=O)c1ccc(NC(=O)c2nc(SC)ncc2Cl)cc1 | · | · | – | – | – | –
C=CCOc1ccc(/C(O)=C2/C(=O)C(=O)N(CCCN3CCOCC3)C2c2ccc(OC)cc2)cc1 (stereo unspecified) | – | – | – | ? | – | –
COc1cccc(CNC(=O)c2oc3ccc4c(c3c2C)C(=O)CC(C)(C)O4)c1OC | · | · | – | – | – | –
O=C(NCCc1ccccc1)C1(c2ccccc2)CCCC1 | – | – | – | –[0.501 µM] | – | –
CCc1ccc(Cn2c(CNS(=O)(=O)c3ccc(Cl)s3)nc3cccnc32)cc1 | · | · | – | – | – | –
C#CCOCCOCCOCCNc1nc(N2CCN(C(=O)CCCCCCCCCCNC(=O)[C@H](CCCCN)n3cc(C)nn3)CC2)nc(N2CCN(C(=O)CCCCCCCCCCNC(=O)[C@@H]([C@H](C)O)n3cc(C)nn3)CC2)n1 | ? | – | – | –[2.33 µM] | 56µM | –
O=C1/C(=C/c2cccnc2)Oc2cc(OS(=O)(=O)c3ccc(Cl)cc3)ccc21 | · | – | ? | – | – | –
COCC(=O)N1CCC2(CCN(Cc3ccccc3OC)CC2)CC1 | · | · | · | –[12.7 µM] | · | ·
CCOC(=O)C1CCCN(C(=O)c2[nH]c3ccccc3c2Sc2ccc(Cl)cc2)C1 (stereo unspecified) | · | · | ? | 8.9µM | – | –
CCN(CC)S(=O)(=O)c1ccc(NCCc2ccccn2)nc1 | – | – | – | – | – | –
Cc1ccccc1Nc1ccc2nonc2c1[N+](=O)[O-] | – | – | ? | – | – | –
CC(C(=O)NC1C(=O)N2C(C(=O)O)=C(CSc3nnnn3C)CSC12)n1cc(Br)cn1 (stereo unspecified) | – | – | 50µM | 28µM | – | –
COCCCn1c(=S)[nH]c2ncccc2c1=O | – | – | – | 44.7µM | ? | –
O=C1[C@@H]2[C@H](Cc3ccc(O)cc3)N[C@]3(C(=O)Nc4ccccc43)[C@@H]2C(=O)N1c1ccc(F)cc1 | · | · | – | ? | · | ·
COc1ccc(C(=O)Oc2c(OC)cc(C(=S)N3CCOCC3)cc2OC)cc1OC | – | 21µM | – | –[0.501 µM] | ? | ?
CCn1nnc2cc(C(=O)Nc3cccc(Cl)c3)ccc21 | · | · | – | – | – | –
COc1ccc(CNC(=O)C2=C(C)C(=O)OC23CCCCC3)cc1 | · | · | – | 11µM | – | –
COc1ccc(-c2nncnn2)cc1 | – | – | 44.7µM | ? | ? | –
Cc1cc(Br)ccc1-n1[nH]c(C)c(C=Nc2cccc3nsnc23)c1=O | – | 27µM | ? | ? | – | –
SMILES | PI5P4K alpha inh | PLK1 PBD inh | BAZ2B inh | G9a inh | JMJD2A Tudor inh | HP1b chromo inh
CC(=O)Oc1oc(-c2ccccc2)nc1C=Nc1ccccc1 | – | ? | – | 50µM | – | –
Cc1cccc(C)c1OCC(O)CN1CCN(c2ccccc2)CC1 (stereo unspecified) | – | – | ? | 71µM | – | –
CN(C)c1cccc(C(=O)NNC(=S)NC2CC3CCC2C3)c1 (stereo unspecified) | – | – | – | 50µM | ? | ?
O=C(COc1cccc2ccccc12)Nc1cc(Cl)ccc1C(=O)O | ? | 21.2µM | – | – | – | –
CCOC(=O)c1cc(S(=O)(=O)N2CCN(c3ccc(F)cc3)CC2)[nH]n1 | · | · | ? | 28µM | – | –
O=[N+]([O-])c1cc(S(=O)(=O)NC2=NCCCCC2)ccc1NCC1CCCCC1 | – | – | · | 45µM | 45µM | –
COc1cc([N+](=O)[O-])cc(/C=N/NC(=O)c2cc(C)nc3ccccc23)c1O | – | – | 20µM | – | 22µM | –
CCC(C)c1ccc(O)c(NC(=O)c2cccnc2)c1 (stereo unspecified) | – | – | – | 50µM | – | –
C#CCCCCCCCCCCCC(O)CC(O)COC(C)=O (stereo unspecified) | · | · | · | –[2.33 µM] | · | ·
